# Experimental data taken from publication PMC8769072, “Proteome‐scale mapping of binding sites in the unstructured regions of the human proteome” (Molecular Systems Biology, 2022).
# Key:
# [1] = target: KEAP1 321-609, Q14145
# [2] = target: KPNA4 68-487, O00629
# [3] = target: EPS15 121-215, P42566
# [4] = target: MAP1LC3A 2-121, Q9H492
# [5] = target: MAP1LC3B 2-119, Q9GZQ8
# Chain of KPNA4 68-487, O00629 (O00629 68-487): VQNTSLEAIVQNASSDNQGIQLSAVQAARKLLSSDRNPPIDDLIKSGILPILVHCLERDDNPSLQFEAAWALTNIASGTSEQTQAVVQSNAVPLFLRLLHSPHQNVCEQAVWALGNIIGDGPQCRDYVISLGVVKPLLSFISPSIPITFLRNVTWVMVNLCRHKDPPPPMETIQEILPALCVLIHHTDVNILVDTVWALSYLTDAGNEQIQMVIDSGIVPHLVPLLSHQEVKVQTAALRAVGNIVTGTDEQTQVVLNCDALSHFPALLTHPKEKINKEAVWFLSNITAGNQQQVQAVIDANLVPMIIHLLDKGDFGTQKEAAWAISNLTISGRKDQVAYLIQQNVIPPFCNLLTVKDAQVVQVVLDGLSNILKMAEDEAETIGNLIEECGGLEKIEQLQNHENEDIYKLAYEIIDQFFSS
# Chain of EPS15 121-215, P42566 (P42566 121-215): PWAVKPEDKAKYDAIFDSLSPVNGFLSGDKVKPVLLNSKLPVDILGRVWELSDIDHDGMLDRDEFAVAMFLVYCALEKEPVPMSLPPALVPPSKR
# Chain of KEAP1 321-609, Q14145 (Q14145 321-609): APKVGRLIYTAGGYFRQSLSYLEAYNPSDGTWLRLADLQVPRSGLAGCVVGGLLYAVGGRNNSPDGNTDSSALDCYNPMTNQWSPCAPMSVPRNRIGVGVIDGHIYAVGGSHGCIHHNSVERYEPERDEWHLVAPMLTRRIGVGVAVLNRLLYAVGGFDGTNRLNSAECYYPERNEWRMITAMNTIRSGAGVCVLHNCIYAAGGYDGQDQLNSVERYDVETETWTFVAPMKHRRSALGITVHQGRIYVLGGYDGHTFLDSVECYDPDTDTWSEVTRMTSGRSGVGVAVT
binder,measurement,setting,value
"LENNSETGELQPVLPE [TRIM37, O94972]",selected by phage display,[1],confidence 2 (active)
HEISLKRSYESVEGNI,selected by phage display,[2],confidence 3 (active)
"GLKRPASQDFEYLQEE [NRK, Q7Z2Y5]",selected by phage display,[2],confidence 2 (active)
"VEKDKVTGETRVLSST [PALM, O75781]",selected by phage display,[1],confidence 2 (active)
"REHNPESGEEVVTLLE [ZBED9, Q6R2W3]",selected by phage display,[1],confidence 2 (active)
"YDPVTGEWKSLAKLPE [KLHL24, Q6TFL4]",selected by phage display,[1],confidence 3 (active)
"WKRDSSGNKIMHPVSG [NUDT9, Q9BW91]",selected by phage display,[2],confidence 2 (active)
"RGLKRSLSEMEIGMVV [SRF, P11831]",selected by phage display,[2],confidence 2 (active)
"DSPGLNASNPFTQLER [DLGAP5, Q15398]",selected by phage display,[3],confidence 2 (active)
"NPFSVHTATAVPSGKI [POLA1, P09884]",selected by phage display,[3],confidence 3 (active)
"GGIIDPSTGERFPVTD [PLEC, Q15149]",selected by phage display,[1],confidence 4 (active)
"AEQSKRPRLEVGHQGV [EP400, Q96L91]",selected by phage display,[2],confidence 3 (active)
"VNPFAQETLFVGNDQV [TMEM108, Q6UXF1]",selected by phage display,[3],confidence 3 (active)
"DVGLGINPFADGMGAF [ZIC1, Q15915]",selected by phage display,[3],confidence 3 (active)
"DLKRRLDSITSSQSSA [KDR, P35968]",selected by phage display,[2],confidence 2 (active)
"DHQFPAKRPRLSEPQG [HJURP, Q8NCD3]",selected by phage display,[2],confidence 2 (active)
"NPFLNGNVPVMPSLDE [SH3BP4, Q9P0V3]",selected by phage display,[3],confidence 4 (active)
"PINPSTGELSTSSSSN [MCC, P23508]",selected by phage display,[1],confidence 4 (active)
"SLAPVKRTYEQMEFPL [ADNP, Q9H2P0]",selected by phage display,[2],confidence 3 (active)
"ELKRIKTEDGEGIVIA [FOXK2, Q01167]",selected by phage display,[2],confidence 2 (active)
"ELKRKLEQEQKLVEVL [MKL2, Q9ULH7]",selected by phage display,[2],confidence 3 (active)
"VLPDALTDGSDVVSDL [CFAP36, Q96G28]",selected by phage display,[1],confidence 2 (active)
"VHTTSKRPRLDPVLAD [FAM90A22P, A8MWA6]",selected by phage display,[2],confidence 2 (active)
"AIKRGYDDLQTIVPTA [MLX, Q9UH92]",selected by phage display,[2],confidence 2 (active)
"NPFSAAPAATTVVQTH [SAP130, Q9H0E3]",selected by phage display,[3],confidence 3 (active)
"NPFNSSKLPEGHSSQQ [SYTL2, Q9HCH5]",selected by phage display,[3],confidence 2 (active)
"PSPETGEAKRSAFVEV [PRDM8, Q9NQV8]",selected by phage display,[1],confidence 3 (active)
"AGVKRSAAEMYGSVTE [HNRNPC, P07910]",selected by phage display,[2],confidence 3 (active)
"GPDSFTVLGNSMPSVF [BCL9, O00512]",selected by phage display,[4],confidence 4 (active)
same,selected by phage display,[5],confidence 3 (active)
"QGRPVSVWDVLFSSYL [EPPK1, P58107]",selected by phage display,[3],confidence 3 (active)
"NPFVPSMPAAPPTLPL [DENND1A, Q8TEH3]",selected by phage display,[3],confidence 2 (active)
LESKRPRLEQVSDSHF,selected by phage display,[2],confidence 2 (active)
"QSWLSATLSLATDTMR [MYO18B, Q8IUG5]",selected by phage display,[3],confidence 2 (active)
"FALEYEADSGEVTSVI [C2orf68, Q2NKX9]",selected by phage display,[1],confidence 2 (active)
"TPLMNPFRLENVTVSE [TMEM114, B3SHH9]",selected by phage display,[3],confidence 4 (active)
"ESPSVKRMRLSEGWAT [MEF2C, Q06413]",selected by phage display,[2],confidence 2 (active)
"NPFLPYISDTGTTPPE [DRAM1, Q8N682]",selected by phage display,[3],confidence 4 (active)
"EFGPENPFRTQQMAAP [CDC40, O60508]",selected by phage display,[3],confidence 4 (active)
"TPSEAERWLEEVSQVA [NUMBL, Q9Y6R0]",selected by phage display,[3],confidence 3 (active)
"NPFSVSNPNPLLPSPA [RBM20, Q5T481]",selected by phage display,[3],confidence 2 (active)
"SPTILGKRSYEQHNGV [MTA1, Q13330]",selected by phage display,[2],confidence 2 (active)
"MSSSPVKRQRMESALD [TALDO1, P37837]",selected by phage display,[2],confidence 3 (active)
"SNPFMTGAPTGQFPTG [AGFG1, P52594]",selected by phage display,[3],confidence 3 (active)
"LNPFLTKSSGDVHLSI [PICALM, Q13492]",selected by phage display,[3],confidence 4 (active)
"NPFTTLTDRELEEYRR [ADD1, P35611]",selected by phage display,[3],confidence 3 (active)
"GNPFMGVSATAVSSSS [CHD8, Q9HCK8]",selected by phage display,[3],confidence 2 (active)
"TDELLRHPVTGEVVER [C6orf132, Q5T0Z8]",selected by phage display,[1],confidence 4 (active)
"GVKRTYSEVYPGQQYL [ZMIZ2, Q8NF64]",selected by phage display,[2],confidence 3 (active)
"GKRPYEAIEAGKAFRY [ZNF471, Q9BX82]",selected by phage display,[2],confidence 2 (active)
"LNPFEVLQIDPEVTDE [DNAJC8, O75937]",selected by phage display,[3],confidence 3 (active)
"TTWLHPVTGEAVVTGH [PLEKHA5, Q9HAU0]",selected by phage display,[1],confidence 2 (active)
"GGNPFASVGSSSSSGE [UBQLN2, Q9UHD9]",selected by phage display,[3],confidence 2 (active)
"NPFLVAAQDSETDYVT [RTN4, Q9NQC3]",selected by phage display,[3],confidence 2 (active)
"GLNPFGDSTHAAAAAA [ZIC3, O60481]",selected by phage display,[3],confidence 2 (active)
"KRPRYDDTVKINSMGG [ZNF318, Q5VUA4]",selected by phage display,[2],confidence 3 (active)
"ELTGEKFLEMANPNVA [MACF1, Q9UPN3]",selected by phage display,[3],confidence 2 (active)
"FDAVTGEFTGMPEQWA [PAK1, Q13153]",selected by phage display,[1],confidence 3 (active)
"KRPHQEFGISSQGAYL [PDE3B, Q13370]",selected by phage display,[2],confidence 2 (active)
"LNQGNPFIATSGPGHL [CHD7, Q9P2D1]",selected by phage display,[3],confidence 2 (active)
"DMESDIRSWELFLSNV [TTC3, P53804]",selected by phage display,[3],confidence 2 (active)
"WTDLENSIVSVERMQD [ABCC6, O95255]",selected by phage display,[4],confidence 3 (active)
same,selected by phage display,[5],confidence 2 (active)
"EDSIEPPHKRLALSSE [DMTF1, Q9Y222]",selected by phage display,[2],confidence 3 (active)
